Screening results from PubChem BioAssay.
MITF TRPM1 inh: inhibitors of MITF-dependent TRPM1 promoter reporter, primary screen, cell-based, SK-MEL-5, single point, luciferase; SK-MEL-5 TRPM1 promoter luciferase, 24 h; inhibition, % at 12.5 µM; 330,000 compounds, 0.83% hits; AID 488899, 2010;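 active = mean inhibition across replicates of 60% or more, whatever share of single replicates reaches that level; inconclusive = some that reach 60%, reason not given; inactive = mean inhibition across replicates below 60%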
PAX8 reporter: inhibitors of PAX8-driven TPO luciferase reporter, primary screen, RMG-I cells, single concentration; 360,000 compounds, 1.2% hits; inhibition, % at 12.6 µM; AID 652154, 2013; SteadyGlo, 24 h;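 active = mean replicate inhibition at least 60% with every replicate also reaching 60%; inconclusive = only one of the two criteria is met; inactive = mean below 60% and not all replicates reaching 60%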;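 also: luciferase light reporting Pax8 driven TPO promoter activity; plate controls were median of neutral control wells for no effect and mitoxantrone controls for full effect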
Shn3 3UTR inh: reduction of Shn3 3'UTR firefly luciferase signal, primary screen, Schnurri-3 inhibitor project, cell-based, Clone20 osteoblasts, set 2; Clone20 osteoblast Shn3 3'UTR firefly luciferase, 24 h; inhibition, % at 12.5 µM; 360,000 compounds, 0.52% hits;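 active = mean inhibition of at least 75% with every replicate also reaching 75%; inconclusive = mean inhibition at least 75% but some replicate below; inactive = mean inhibition below 75%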;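 also: 0% = median of neutral control wells and 100% = pilot-screen positive control compound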
EWS-Fli inh: EWS/Fli-driven NR0B1 reporter inhibitors, primary screen, A673 cells, NR0B1 luciferase, luminescence, MLPCN library | viability-normalised | inhibition, % at 12.6 µM | 350,000 compounds, 0.67% hits;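 active = mean inhibition of at least 50% after viability correction, with every replicate also passing that limit; inconclusive = mean reaches 50% but only one of two replicates passes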;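 also: firefly luciferase signal divided by Alamar Blue viability fluorescence both relative to DMSO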
LGR2 antag: inhibitors of bursicon-induced LGR2 CRE-luciferase signal, primary screen, cell-based, HEK293, CRE-luciferase reporter, bursicon stimulation. Drosophila bursicon receptor LGR2 (rickets). AID 720647, 2013. 380,000 compounds, 0.35% hits. bursicon-stimulated, 4 h. inhibition, % at 9.99 µM;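 active = drop in luminescence signal, shown as inhibition above about 50% in the replicate tests, limit read from the data, passing the limit was not always enough; inconclusive = probably only some replicates passing the limit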;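 also: agonist challenge used bursicon conditioned medium at about half maximal strength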
EBV LMP1 NFkB: EBV LMP1-driven NF-kappaB luciferase reporter inhibitors, primary screen, cell-based, luminescence, single point; inhibition, % at 12.5 µM; LMP1-induced NF-kappaB luciferase reporter cells; 350,000 compounds, 0.69% hits; in the data active = inhibition above about 41%; inconclusive = no clear call, values can overlap the other calls;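 also: 0% = neutral control wells and 100% = reference inhibitor control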
An asterisk follows results filed as active; ? = inconclusive; · = not tested or not shown. An excerpt weighted towards active compounds, which were near 2.2% of everything screened.

SMILES	MITF TRPM1 inh	PAX8 reporter	Shn3 3UTR inh	EWS-Fli inh	LGR2 antag	EBV LMP1 NFkB
CCc1ccc2oc(-c3ccc(OC)cc3)cc(=Nc3cccc(C(=O)O)c3)c2c1	-20	12	17	19	84*	11
C[C@H]1CN([C@@H](C)CO)C(=O)Cc2cc(NC(=O)c3ccncc3)ccc2O[C@@H]1CN(C)C(=O)Nc1ccc2c(c1)OCO2	·	·	·	-13	-5	·
O=C1CC(SC(=NCc2ccc3c(c2)OCO3)Nc2ccccc2)C(=O)N1 (stereo unspecified)	-4	·	-10	·	·	55*
COc1cccc(N2CCN(C(=O)c3ccc(CS(=O)c4ccc(Cl)cc4)o3)CC2)c1 (stereo unspecified)	5	38	27	56*	-20	-2
Cc1ccc(-n2nnc(-c3nccs3)n2)cc1	55	36	-4	82*	-12	58*
Cc1cc(C)n(-c2ccc(C(=O)Nc3ccc(C)c(S(=O)(=O)N4CCOCC4)c3)cc2)n1	69*	6	57	15	?	9
C=C(C)c1cccc(C(C)(C)NC(=O)N2CCN(c3ccccc3OC)CC2)c1	13	106*	-8	18	-6	7
CCCC(=O)Nc1ccc2c(c1)C(=O)N(C)C[C@H](OC)[C@@H](C)CN(C(=O)c1ccccn1)[C@H](C)CO2	·	0	·	-10	8	·
COC(=O)c1ccccc1NC(=O)c1nc(S(=O)(=O)Cc2ccccc2)ncc1Cl	93*	-11	95*	63*	14	10
Cc1ccc(S(=O)(=O)N(C)C[C@@H]2Oc3cc(C#Cc4ccncc4)ccc3S(=O)(=O)N([C@H](C)CO)C[C@H]2C)cc1	·	106*	·	46	14	·
Cc1ccc(S(=O)(=O)Nc2ccc3c(c2)C(=O)N([C@H](C)CO)C[C@@H](C)[C@@H](CN(C)C(=O)c2ccccc2)OCCCC[C@H](C)O3)cc1	·	-24	·	-10	-12	·
COc1ccc(C(=O)C(CN2CCCC2)c2ccccc2)cc1 (stereo unspecified)	64*	·	11	·	·	-31
C[C@H](CO)N1C[C@H](C)[C@@H](CN(C)S(C)(=O)=O)Oc2ccc(NS(C)(=O)=O)cc2CC1=O	·	·	·	-1	4	·
O=C(C[C@@H]1CC[C@@H]2[C@H](COC[C@@H](O)CN2C(=O)Nc2ccc(Cl)c(Cl)c2)O1)NCc1ccncc1	·	20	·	-17	-12	·
CCOC(=O)c1ccc(-n2c(C)ccc2C)cc1	-9	3	-7	·	-4	-5
CCN(CC(=O)Nc1ccc(NC(C)=O)cc1)C(=O)/C=C/c1cn(-c2ccccc2)nc1-c1cccs1	-24	-6	6	-31	23	-2
C[C@@H]1CCCCO[C@@H](CN(C)S(=O)(=O)c2ccc(Cl)cc2)[C@H](C)CN([C@@H](C)CO)C(=O)c2cc(N(C)C)ccc2O1	·	79*	·	2	13	·
C=CCN1C(=O)C(C)(C)N(C(C)=O)c2ccccc21	6	-10	4	-9	-3	5
CCN1CCCC1CNC(=O)c1ccc2c(c1)NC(=O)/C(=C\c1ccc(OC)c(OC)c1)S2 (stereo unspecified)	87*	10	1	·	-13	-28
CCCOC(=O)c1[nH]c2c(c1C)C(=O)CC(c1ccc(OC)c(OC)c1)C2 (stereo unspecified)	9	24	8	4	5	29
COc1ccccc1S(=O)(=O)N1CC[C@@H]2[C@H](CO)Nc3ccc(-c4ccc(C#N)cc4)cc3[C@@H]21	·	17	·	6	19	·
Cc1nc2c(-c3ccccc3)cnn2c(N)c1-c1ccccc1	6	-132	16	41	57*	3
C[C@@H]1CCCCO[C@@H](CN(C)C(=O)Nc2ccc(C(F)(F)F)cc2)[C@H](C)CN([C@H](C)CO)C(=O)c2cc(NS(=O)(=O)c3ccc(F)cc3)ccc2O1	·	88*	·	20	1	·
CCCNC(=O)N1CC2(C1)[C@@H](c1ccccc1)[C@@H](CO)N2Cc1ccccn1	·	-10	·	-3	7	·
COc1ccc(NC(=O)N(C)C[C@@H]2OCCCC[C@@H](C)Oc3ccc(NS(=O)(=O)c4cn(C)cn4)cc3C(=O)N([C@H](C)CO)C[C@H]2C)cc1	·	-19	·	0	7	·
SMILES	MITF TRPM1 inh	PAX8 reporter	Shn3 3UTR inh	EWS-Fli inh	LGR2 antag	EBV LMP1 NFkB
Cc1ccc(S(=O)(=O)Nc2ccc3c(c2)C(=O)N([C@H](C)CO)C[C@@H](C)[C@H](CN(C)S(=O)(=O)c2ccc(C)cc2)OCCCC[C@H](C)O3)cc1	·	84*	·	9	3	·
CCNC(=O)C1(C)CCN(C(=O)c2ccccc2F)C1 (stereo unspecified)	·	96*	-4	2	4	·
CCN(CC)C(=O)[C@H]1C[C@H](CC(=O)NCC23CC4CC(CC(C4)C2)C3)C(=O)N2CCc3c([nH]c4ccc(Cl)cc34)[C@]12C	12	41	22	-1	14	-6
COc1ccc(-c2csc3ncnc(N4CCN(S(=O)(=O)c5cccc(C(F)(F)F)c5)CC4)c23)cc1	-13	-5	18	-13	19	-9
CCCc1[nH]nc2c1C(c1cn[nH]c1-c1ccc(F)cc1)C(C#N)=C(N)O2 (stereo unspecified)	61*	·	-1	·	·	10
CN(C)CCNC(=O)/C(=C/c1ccc(-c2cccc([N+](=O)[O-])c2)o1)NC(=O)c1ccccc1	-1	-9	-26	·	-6	10
Cc1cccc(CNc2ncnc3ccc(-c4ccc5c(c4)OCCO5)cc23)c1	31	80*	8	22	26	-15
CN(C)CC(=O)Nc1ccc2c(c1)[C@@H]1C[C@H](CC(=O)NCc3ccc(Cl)cc3)O[C@H](CO)[C@@H]1O2	·	·	·	-2	19	·
CCCNC(=O)[C@H]1[C@H](CO)[C@H]2Cn3c(ccc(/C=C/c4ccccc4)c3=O)[C@@H]1N2C(=O)c1cccnc1	·	8	·	-7	-7	·
CC(C)c1cn(CC[C@H]2CC[C@@H](NC(=O)C3CCCCC3)[C@H](CO)O2)nn1	·	·	·	9	-5	·
CO[C@@H]1CN(C)C(=O)c2ccc(NS(=O)(=O)c3ccccc3F)cc2OC[C@@H](C)NC[C@@H]1C	·	·	·	2	-2	·
CCOC(=O)C(C(=O)OCC)c1cc(Br)c2noc3c2c1C(=O)c1ccccc1-3	95*	·	99*	·	·	10
C=CC[C@]12CC=CC(=O)[C@@]1(O)O[C@H](c1ccc(OC)c(OC)c1)[C@H]2C	62*	·	-7	9	?	-2
C[C@@H]1CN([C@H](C)CO)C(=O)c2cc(NC(=O)Nc3ccccc3)ccc2O[C@@H](C)CCCCO[C@H]1CN(C)S(=O)(=O)c1ccc(Cl)cc1	·	70*	·	-22	9	·
Cc1noc(C)c1S(=O)(=O)N(C)C[C@H]1Oc2ccc(NC(=O)NC(C)C)cc2CC(=O)N([C@@H](C)CO)C[C@@H]1C	·	-3	·	-1	-15	·
